# Screens from PubChem.
# AmpC inh no detg – blocks E. coli AmpC beta-lactamase in detergent-free assay; Potency, µM (titrated, usually from 57.1 µM), without a hit: at the top dose activity change, negative = inhibition, most hits filed as inhibitors; actives 0.52% (n = 330,000); AmpC nitrocefin hydrolysis, absorbance 480 nm, 0.0001% Triton;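 also: plate controls were no compound for no effect and no enzyme for full effect; nearly all actives have a fitted effect of over 20% in size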
# Target sequence (P00811 whole entry, looked up): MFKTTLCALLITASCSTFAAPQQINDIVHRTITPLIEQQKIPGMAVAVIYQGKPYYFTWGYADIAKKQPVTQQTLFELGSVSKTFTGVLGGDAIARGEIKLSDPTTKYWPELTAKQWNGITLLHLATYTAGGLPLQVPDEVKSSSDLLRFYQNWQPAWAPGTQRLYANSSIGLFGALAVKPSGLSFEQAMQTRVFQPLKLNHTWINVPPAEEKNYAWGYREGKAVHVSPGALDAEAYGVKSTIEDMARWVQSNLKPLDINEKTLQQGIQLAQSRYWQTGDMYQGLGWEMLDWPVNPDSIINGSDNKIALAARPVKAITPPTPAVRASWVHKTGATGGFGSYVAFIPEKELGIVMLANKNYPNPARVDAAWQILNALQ
#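 AmpC (5.3 nM in the dispensed reagent) in 20 mM phosphate pH 7.0 with 0.01% (detergent screen) or 0.0001% Triton X-100 was preincubated with compounds for 15 min at room temperature. Nitrocefin was then added from an 800 uM solution, and hydrolysis was followed at 480 nm.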
# Sm TGR block – inhibitors of Schistosoma mansoni thioredoxin glutathione reductase. Q962Y6. purified TGR, DTNB reduction, TNB absorbance 405 nm. Potency, µM (titrated, usually from 114 µM), for the others: at the top dose activity change, negative = inhibition, hits mostly inhibitors. actives 3% (n = 360,000); also: % is scaled to controls: 0 for no effect and ±100 for the full control effect; nearly all actives have a fitted effect of over 60% in size
#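 Kinetic colorimetric format: TGR-catalysed, NADPH-driven DTNB reduction monitored via TNB absorbance. Enzyme dispensed at 20 nM; compound exposure 15 min at room temperature before reaction start.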
# AmpC detergent – AmpC beta-lactamase inhibition with detergent present; P00811; AmpC hydrolysis of nitrocefin, absorbance 480 nm, 0.01% Triton; Potency, µM (series often up to 114 µM), for the others: at the highest dose activity change, negative = inhibition, actives largely listed as inhibitors; actives 0.041% (n = 370,000);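 also: 0% = no-compound wells and -100% = no-enzyme wells; nearly all actives have a fitted effect of over 25% in size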
#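 AmpC (5.3 nM in the dispensed reagent) in 20 mM phosphate pH 7.0 with 0.01% (detergent screen) or 0.0001% Triton X-100 was preincubated with compounds for 15 min at room temperature. Nitrocefin was then added from an 800 uM solution, and hydrolysis was followed at 480 nm.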
# Pf growth 96h – inhibits malaria parasite growth, 96 h | actives 6.9% (n = 320,000) | Potency, µM (series often up to 28.7 µM), for inactives: top-dose activity change, negative = inhibition, usual class: inhibitors | AID 504834 | P. falciparum luciferase reporter growth, 96 h; also: % is scaled to controls: 0 for no effect and ±100 for the full control effect
#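 Plates of compound plus infected erythrocytes (2% hematocrit, 0.05% parasitemia final) incubate 96 hours, 37 C, 5% CO2. Detection reagent added; reduced luminescence from the parasites' luciferase reporter flags inhibition.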
# Pf growth 48h – inhibits P. falciparum growth in the first generation, 48 h; Potency, µM (doses to about 28.7 µM), without a hit: at the top dose activity change, negative = inhibition, most hits filed as inhibitors; P. falciparum luciferase growth in erythrocytes, 48 h; actives 5.9% (n = 310,000); also: % is scaled to controls: 0 for no effect and ±100 for the full control effect
#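 Luciferase-expressing P. falciparum in infected erythrocytes (2% hematocrit, 0.1% parasitemia final) in RPMI 1640/0.5% Albumax were exposed to compound for 48 hours at 37 C, 5% CO2; growth read as luminescence.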
# SARS PLP yeast – inhibitors of SARS-CoV papain-like protease in yeast | Potency, µM (top dose mostly 32.9 µM), without a hit: at the top dose activity, positive = growth rescue, actives largely listed as activators | actives 0.19% (n = 330,000) | S. cerevisiae expressing SARS-CoV PLpro, growth rescue; calls by dose curve; also: 0% is about no effect; nearly all actives have a fitted effect of over 55% in size
# * = called active by the depositor; ? = inconclusive; / = no result given; [ ] = remark or other dose. Sampled rows, rich in hits. Any-hit rate of the full collection: about 12%. Unless noted, calls follow the shape of the dose curve; as a rule, active = well fitted curve in the direction sought with a large enough effect; inconclusive = small, poorly fitted or top-dose-only effect, or another doubt; inactive = no such curve, though single readings can be large; an effect the other way counts as inactive or inconclusive. Potency is read from the fitted curve at half-maximal effect.
SMILES,AmpC inh no detg,Sm TGR block,AmpC detergent,Pf growth 96h,Pf growth 48h,SARS PLP yeast
Cc1cc(NC(=O)CCl)on1,-18%,16µM*,3%,?,10µM*,8%
Cc1ccccc1CN(C)CC(=O)Nc1ccccc1-c1ccccc1,5%,6%,-9%,9.3µM*,?,-27%
O=C1c2ccccc2NC(c2c(Cl)cccc2Cl)N1Cc1ccccc1 (stereo not drawn),-29%,0%,3%,-19%,13µM*,-7%
Cc1cccc(OCC(=O)N/N=C/c2sc(=O)n(Cc3cccc(C(=O)O)c3)c2Cl)c1,-35%,25µM*,-4%,?,-28%,0%
CCOc1ccccc1CNC(=O)c1cccc(NC(=O)c2nsc3ccccc23)c1,/,-2%,17%,/,/,/
CC(=Nc1ccc(C)cc1)c1sc2ccccc2c1O,7.9µM*,5%,1%,180%,32%,-25%
COC(=O)C1=C(c2cccc(OCc3ccccc3)c2)C[C@@H]2CC[C@H]1N2C(=O)NCc1ccccc1C(F)(F)F,-18%,-1%,-5%,?,4.1µM*,-3%
CCc1ccc(NC(=O)Cn2c(=O)n(Cc3ccco3)c(=O)c3cccnc32)cc1,/,-15%,0%,/,/,/
Cc1sc2ncnc(N3CCC(C(=O)N(CC(C)C)c4nc5ccccc5s4)CC3)c2c1C,-19%,7%,?,3.7µM*,?,-1%
O=Cc1ccc(Oc2cc(-c3ccccc3)nc(-c3ccccc3)n2)cc1,-20%,-1%,-8%,13µM*,23%,23%
Cc1cccc(OCCn2cccc2/C=C2/C(=O)NC(=O)N(Cc3ccco3)C2=O)c1,-47%,4µM*,-7%,-6%,-7%,0%
O=C(C[N+]1(CC#Cc2ccccc2)CCCCC1)c1ccc(Cl)cc1,19%,-33%,6%,-22%,?,-1%
COc1ccccc1-c1cc(C(=O)N/N=C\c2cn(C)nc2C)c2ccccc2n1,69%,-2%,?,?,?,-7%
O=S(=O)(NNc1ccc(Cl)nn1)c1ccc(F)cc1,7%,1%,-2%,0%,-19%,6%
CC(C)(C)OC(=O)NCc1ccc(NC(=O)c2nc[nH]c2C(=O)NCCNC(=O)c2[nH]cnc2C(=O)Nc2ccc(CNC(=O)OC(C)(C)C)cc2)cc1,-13%,/,/,/,/,-16%
CCC(C)(C)n1nnnc1C(c1ccc(OC)c(OC)c1)N1CCN(c2cccc(OC)c2)CC1 (stereo not drawn),279%,?,?,41%,7.4µM*,8%
Cc1ccc(NC(=O)Cn2cc(C(=O)C3CCCCC3)c3ccccc32)cc1,/,1%,-2%,/,/,/
CC(C)(C)c1cc(C(=O)NNC(=O)Nc2cccc(Cl)c2)n(Cc2ccccc2)n1,-50%,4%,8%,9.3µM*,?,-1%
CC(C)N(C(=O)Cc1ccccc1[N+](=O)[O-])C(C)C,-8%,0%,-2%,177%,-5%,-4%
O=C(CN1CCOCC1)Nc1ccc(Br)cc1,-8%,-1%,-12%,32%,/,-1%
CC(C)N(Cc1nc(-c2ccccc2)no1)C(=O)C(Cl)(Cl)Cl,-12%,11%,-7%,-31%[1.15 µM],1.9µM*,0%
COc1ccc(-c2cc(C(F)F)n3ncc(C(=O)Nc4c(C)n(C)n(-c5ccccc5)c4=O)c3n2)cc1,-19%,5%,5%,18%,?,0%
CN(C(=O)CSc1nnc(-c2ccc([N+](=O)[O-])cc2)o1)c1ccccc1,/,-4%,27%,/,/,/
CC(=O)NC1CSCC1OC(C)=O (stereo not drawn),-23%,0%,-18%,9.3µM*,0%,3%
COc1cc(C2C(C(=O)Nc3ccccc3C)=C(C)Nc3ncnn32)ccc1OCC(N)=O (stereo not drawn),/,-1%,-10%,/,/,/
